Source: PubChem BioAssay (Corson Lab, School of Medicine, Indiana University)
FECH block = blocks human mitochondrial ferrochelatase activity; purified FECH, Ni-mesoporphyrin absorbance 550 nm; calls only at 10 µM (by protocol); 20,000 tested, 3.3% active;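 active means enzyme reaction rate more than 3 SD below the solvent-only control wells on the same plate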;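 further: lower slope than DMSO wells means FECH inhibition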
Target sequence (P22830 whole entry, looked up): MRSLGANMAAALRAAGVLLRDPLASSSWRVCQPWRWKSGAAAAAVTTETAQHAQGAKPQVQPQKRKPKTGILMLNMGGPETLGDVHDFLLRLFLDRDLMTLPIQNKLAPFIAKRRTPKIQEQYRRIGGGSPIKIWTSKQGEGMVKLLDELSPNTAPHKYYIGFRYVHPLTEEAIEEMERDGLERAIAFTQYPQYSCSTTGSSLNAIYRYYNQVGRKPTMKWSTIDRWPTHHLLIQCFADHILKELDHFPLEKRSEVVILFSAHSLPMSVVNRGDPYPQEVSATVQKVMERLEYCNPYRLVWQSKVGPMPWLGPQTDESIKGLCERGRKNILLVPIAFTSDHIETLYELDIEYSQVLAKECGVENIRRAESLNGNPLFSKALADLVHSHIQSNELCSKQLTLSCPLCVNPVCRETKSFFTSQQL
* marks the source's active call; other numbers are inactive results. Many of the other results were omitted from the sample, so hits are more common in it than they were.

Screening Cn1c(CCc2ccccc2NC(=O)C2CCCN(S(=O)(=O)N3CCCC3)C2)nc2ccccc21 (stereo not drawn) returned FECH block inactive.
`O=c1cc(CNc2ccc(Br)cc2)nc2nc(NCc3ccccc3)[nH]n12` gave FECH block inactive.
Cc1cc(=O)[nH]c(SC(C)C(=O)N2CC3CC4CC2C[C@@H](C4)C3)n1 (stereo partly drawn) was read as FECH block inactive.
Screening Cc1ccc(OCC(=O)Nc2ccc(C)c(OCc3cc(=O)n4cccc(C)c4n3)c2)cc1C returned FECH block active.
Screening CCOC(=O)c1cc2ccsc2n1CC(=O)N(CC)c1cccc(C)c1 returned FECH block inactive.
For CCc1c(C)sc2ncnc(N3CCN(C4CCOCC4)CC3)c12 the results were FECH block inactive.
`COc1ccc(CNc2nc3nc(CNc4cc(Cl)ccc4OC)cc(=O)n3[nH]2)cc1` gave FECH block inactive.
Screening CCCCN(Cc1ccccc1F)C(=O)C(C)c1n[nH]c(=O)c2ccccc12 (stereo not drawn) returned FECH block inactive.
Screening CCc1ccc2c(c1)-c1ccccc1S(=O)(=O)N2CC(=O)N1CCN(CC)CC1 returned FECH block active.
For Cc1ccc(NC(=O)N2CCC(n3cnc4cccnc43)CC2)c(Cl)c1 the results were FECH block inactive.
Screening O=C(CCN1CCCC(CCc2ccccc2F)C1)N1CCCC1 (stereo not drawn) returned FECH block inactive.
For Cc1ccccc1NC(=O)N1CCC(n2c(C)nc3cccnc32)CC1 the results were FECH block inactive.
CCN(CC)S(=O)(=O)c1ccc2c(c1)nc(CN1CCN(S(=O)(=O)N(C)C)CC1)n2C was read as FECH block inactive.
Screening COc1ccc(OC)c(Nc2nc(NCc3ccccc3OC)nc3c2cnn3-c2ccccc2)c1 returned FECH block inactive.
Cc1cccc(C)c1CN1CCCC(CNC(=O)c2cnccn2)C1 (stereo not drawn) was read as FECH block inactive.
For COc1ccc(OC)c(NC(=O)N2CC[C@@](C)(O)[C@@H](CC(C)C)C2)c1 the results were FECH block inactive.
CCCc1cncnc1NC1CC(=O)N(CCc2ccc(F)cc2)C1 (stereo not drawn) was read as FECH block inactive.
`Cc1cc(C)n2nc(CN(C(=O)c3ccccc3C)c3ccccc3)nc2n1` gave FECH block inactive.
`Cc1cc(C)n2c(SCc3cc(=O)n4oc(C)cc4n3)nnc2n1` gave FECH block inactive.
CCCc1c(C)nc2ncnn2c1Sc1ccc(NC(=O)c2ccco2)cc1 was read as FECH block inactive.
Screening CCOC(=O)CNS(=O)(=O)c1cc(N2C(=O)CCS2(=O)=O)ccc1C returned FECH block active.
Cc1ccc(NC(=O)CN2CCN(Cc3ccccc3)S2(=O)=O)cc1 was read as FECH block inactive.
Screening Cc1ccccc1-c1nc2nc(CNc3c(C)cccc3C)cc(=O)n2[nH]1 returned FECH block inactive.
For Cc1nc(-c2cccc(-c3n[nH]c(CCc4ccccc4)n3)c2)no1 the results were FECH block inactive.
Cc1ccc2cc(-c3noc(CCC(=O)N4CCCC(C)C4)n3)c(=O)[nH]c2c1 (stereo not drawn) was read as FECH block inactive.
`CCc1ccc2c(c1)-c1ccccc1S(=O)(=O)N2CC(=O)N1CCN(c2ccccc2)CC1` gave FECH block inactive.
Screening CC(C)CC(=O)Nc1nc2n(n1)C(c1ccccc1Cl)C=C(c1ccccc1)N2 (stereo not drawn) returned FECH block inactive.
For Cc1cccc(C(=O)Nc2cccc(OCc3cc(=O)n4ccc(C)cc4n3)c2)c1 the results were FECH block inactive.
`CCCNc1nc(Nc2ccc(Cl)cc2)c2cnn(-c3ccccc3)c2n1` gave FECH block inactive.
Cc1cc(N2CCOCC2)n2nc(-c3cccnc3)nc2n1 was read as FECH block inactive.
CC(C)CC(=O)Nc1nc2n(n1)C(c1ccc(F)cc1)C=C(c1ccc(Cl)cc1)N2 (stereo not drawn) was read as FECH block inactive.
Cc1ccc(CN2CCCN(CC(=O)Nc3c(C)cc(C)cc3C)S2(=O)=O)cc1 was read as FECH block active.
Screening Cc1nc(C2CCCNC2)cc(N2CCC3(CC2)N=C(N(C)C)NC3=O)n1 (stereo not drawn) returned FECH block inactive.
`COc1cccc(-c2cc(N3CCN(S(=O)(=O)c4c(C)noc4C)CC3)ncn2)c1` gave FECH block active.
Screening CC(COc1ccccc1)NC1CCN(C(=O)Nc2ccccc2)CC1 (stereo not drawn) returned FECH block inactive.
`O=C1CCC2(CCN1)CCN(C(=O)c1cn[nH]c1-c1cccs1)CC2` gave FECH block inactive.
CCCc1cc(=O)n2[nH]c(CNc3cccc(C(F)(F)F)c3)nc2n1 was read as FECH block active.
Screening NC(=O)c1nc(CN2CCCC(CCc3ccccc3C(F)(F)F)C2)no1 (stereo not drawn) returned FECH block inactive.
Screening O=C(NCc1cccnc1-n1ccnc1)c1cnc2ccccn12 returned FECH block inactive.
`COc1cccc(OC)c1-c1ccc2nc(CO)[nH]c2c1` gave FECH block active.
Screening CC(C)NC(=O)c1nc[nH]c1C(=O)NCC1CC1 returned FECH block inactive.
COc1ccc2cc(CN3CCCN(c4ccncc4)CC3)c(=O)[nH]c2c1 was read as FECH block inactive.
For Cc1cc(C)n2nc(CN(C(=O)c3cccc(Cl)c3)c3ccccc3)nc2n1 the results were FECH block inactive.
COC(=O)CN1CCN(Cc2cccc3c2OCO3)C(C)C1=O (stereo not drawn) was read as FECH block inactive.
`Cn1nnnc1SCCNC(=O)c1cnn2ccn(C)c12` gave FECH block inactive.
Screening Cc1cccc(N(CC(=O)NCCN2CCNC2=O)S(C)(=O)=O)c1 returned FECH block active.
Screening NS(=O)(=O)c1ccc(NC(=O)c2nn(-c3ccc(F)cc3)ccc2=O)cc1 returned FECH block inactive.
For CCc1nccn1Cc1nc(-c2ccc(C)s2)oc1C the results were FECH block inactive.
For Cc1cccc(-c2c(-c3ccccc3)ncn2CCN2CCOC2=O)c1C the results were FECH block inactive.
`Cc1cccc(C)c1NCc1cc(=O)n2[nH]c(NCc3ccccc3)nc2n1` gave FECH block inactive.
Screening CCc1ccccc1NC(=O)C(=O)N1CCN(C)C2(CCN(C)CC2)C1 returned FECH block inactive.
For Cc1nc2ncnn2c(Sc2ccccc2NC(=O)c2ccc(Br)cc2)c1C the results were FECH block inactive.
For Cc1ccc(CN2CCCN(CC(=O)NCc3ccccc3)S2(=O)=O)cc1 the results were FECH block active.
Screening CCCC(=O)N(Cc1nc2nc(C)cc(C)n2n1)c1cccc(C)c1 returned FECH block active.
O=C(c1cc2n(n1)CCNC2)N1CCCC1Cn1cccn1 (stereo not drawn) was read as FECH block inactive.
Screening CCc1nc(OCC(=O)NCCN2CCOCC2)c2c(-c3ccc(F)cc3)noc2n1 returned FECH block inactive.
